# Assay results: a collection of fitness landscapes (doi:10.1126/science.1257360)
# The full ranking holds about 140,000 sequences; the median of “enrichment ratio after two sorts for PhoP signalling” is about 0, and the highest 2% start at about 11. The sample as a whole holds a higher share of the highest values than the screen did.
# B1: PhoQ; a variant is named by its letters at X, in order, P23837 (parent)
# chain: MKKLLRLFFPLSLRVRFLLATAAVVLVLSLAYGMVALIGYSVSFDKTTFRLLRGESNLFYTLAKWENNKLHVELPENIDKQSPTMTLIYDENGQLLWAQRDVPWLMKMIQPDWLKSNGFHEIEADVNDTSLLLSGDHSIQQQLQEVREDDDDAEMTHSVAVNVYPATSRMPKLTIVVVDTIPVELKSSYMVWSWFIYVLSANLLLVIPLLWVAAWWSLRPIEALAKEVRELEEHNRELLNPATTRELTSLVRNLNRLLKSERERYDKYRTTLTDLTHSLKTPLXXLQXXLRSLRSEKMSVSDAEPVMLEQISRISQQIGYYLHRASMRGGTLLSRELHPVAPLLDNLTSALNKVYQRKGVNISLDISPEISFVGEQNDFVEVMGNVLDNACKYCLEFVEISARQTDEHLYIVVEDDGPGIPLSKREVIFDRGQRVDTLRPGQGVGLAVAREITEQYEGKIVAGESMLGGARMEVIFGRQHSAPKDE
# Variants of: B1
# Experiment: enrichment ratio after two sorts for PhoP signalling (ratio (wild type AVST 3.29)); higher = more functional
# Conditions: with PhoP (E. coli)
row,Variant,enrichment ratio
1,NILI,0.917
2,MGLS,5.14
3,GGLI,11.9
4,AKLI,4.91
5,PKIA,≤ 0.25
6,NPEC,≤ 0.25
7,DYPI,≤ 0.25
8,HHAA,≤ 0.25
9,VYEG,≤ 0.25
10,GTRK,≤ 0.25
11,AKAK,≤ 0.25
12,DHNF,≤ 0.25
13,WHAF,≤ 0.25
14,SGQN,≤ 0.25
15,SGVS,13
16,SGVK,≤ 0.25
17,SGGD,≤ 0.25
18,SGPN,≤ 0.25
19,TGVN,5.82
20,SGVA,19
21,SGVN,16.8
22,SGQH,11.9
23,SGKH,≤ 0.25

row,Variant,enrichment ratio
1,SGVG,5.22
2,SGWI,2.76
3,VDSY,≤ 0.25
4,ELCR,≤ 0.25
5,DCKP,≤ 0.25
6,MYPK,≤ 0.25
7,EFWG,≤ 0.25
8,AFDK,≤ 0.25
9,FLSH,≤ 0.25
10,MHCH,≤ 0.25
11,SEFH,4.4
12,EFPG,≤ 0.25
13,REIT,≤ 0.25
14,HGRF,≤ 0.25
15,SGGM,8.79
16,SGVQ,20.5
17,SGWM,9.28
18,SGVM,13.3
19,SGGG,≤ 0.25
20,TGVQ,7.73
21,HQTQ,≤ 0.25
22,KFHQ,≤ 0.25
23,PSSG,≤ 0.25

row,Variant,enrichment ratio
1,AGQH,≤ 0.25
2,HPFG,≤ 0.25
3,NWHP,≤ 0.25
4,LKHK,≤ 0.25
5,VSCM,13.1
6,LCCM,≤ 0.25
7,KCCM,≤ 0.25
8,VCCM,13.1
9,MMCM,≤ 0.25
10,FCCM,≤ 0.25
11,TSCM,25.8
12,RSCM,≤ 0.25
13,VSCK,≤ 0.25
14,FSCM,16.6
15,NSCM,≤ 0.25
16,KSCM,≤ 0.25
17,LKST,≤ 0.25
18,GVIN,≤ 0.25
19,MQIN,≤ 0.25
20,QHSN,≤ 0.25
21,YAPD,≤ 0.25
22,QLGK,3.11
23,MDFQ,≤ 0.25

row,Variant,enrichment ratio
1,YSCK,≤ 0.25
2,YRCM,≤ 0.25
3,VNCM,4.53
4,SSCK,4.35
5,YSCM,12.8
6,SSCM,19
7,AINP,≤ 0.25
8,SWTQ,≤ 0.25
9,RGMH,≤ 0.25
10,HGMH,≤ 0.25
11,AGWR,≤ 0.25
12,AGMH,26
13,AHMH,≤ 0.25
14,NHMH,≤ 0.25
15,AYMH,≤ 0.25
16,THMH,13.2
17,TGMH,14.5
18,PWRH,≤ 0.25
19,DSMV,≤ 0.25
20,ALNP,≤ 0.25
21,ILLI,≤ 0.25
22,IWRF,≤ 0.25
23,LDDP,≤ 0.25

row,Variant,enrichment ratio
1,AMCF,12.3
2,AKCF,1.73
3,MMCF,≤ 0.25
4,SHCF,7.35
5,THCF,17.5
6,ALCF,13.2
7,AICF,13.5
8,WICF,≤ 0.25
9,NMCF,≤ 0.25
10,PLCF,≤ 0.25
11,NHCF,≤ 0.25
12,NICF,≤ 0.25
13,IASH,≤ 0.25
14,FYVH,≤ 0.25
15,ESKG,≤ 0.25
16,WMCQ,≤ 0.25
17,VWMT,≤ 0.25
18,PQSG,≤ 0.25
19,VPYN,≤ 0.25
20,AAPG,≤ 0.25
21,DMIH,≤ 0.25
22,MFGN,≤ 0.25
23,IQAI,≤ 0.25

row,Variant,enrichment ratio
1,SQAI,15.1
2,SKPA,≤ 0.25
3,SAAI,7.86
4,VLAI,≤ 0.25
5,WLAI,≤ 0.25
6,SLAI,15.7
7,SKFA,≤ 0.25
8,SKAI,14
9,YGYC,≤ 0.25
10,YRGI,≤ 0.25
11,YDSS,≤ 0.25
12,AHPL,≤ 0.25
13,RPNK,≤ 0.25
14,DPLE,≤ 0.25
15,SQLE,16.5
16,FELE,20.4
17,SSLE,12
18,SEVE,6.62
19,SFLE,≤ 0.25
20,KSLE,≤ 0.25
21,SELE,21.5
22,SPLE,≤ 0.25
23,QELE,≤ 0.25

row,Variant,enrichment ratio
1,KYLE,≤ 0.25
2,NELE,≤ 0.25
3,LDMG,≤ 0.25
4,LDRD,≤ 0.25
5,SKTY,≤ 0.25
6,FKIR,≤ 0.25
7,PKAM,≤ 0.25
8,NVYD,≤ 0.25
9,IGIE,≤ 0.25
10,KYVT,≤ 0.25
11,PQLS,≤ 0.25
12,PYIW,≤ 0.25
13,WQLE,≤ 0.25
14,GYLE,≤ 0.25
15,GQLE,14.3
16,YTLE,3.23
17,LTLE,≤ 0.25
18,GTLE,14.3
